According to PubChem BioAssay AID488789 (Broad Institute, 2010):
Potency and affinity values are given separately. Results filed as inconclusive are left out. Activity calls are given as the source filed them.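 The calls were made as follows: active = samples whose fitted half-maximal inhibition concentration is no more than ten times the top valid dose tested; inconclusive = flat response between -70 and -30, or invalid curve fit; inactive = flat within 30 of zero, potency above limit, or signal rising.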

What follows are compounds tested against Trypsin (Sus scrofa) (UniProt P00761) (assay: porcine trypsin inhibitors, dose response, selectivity assay for Rce1 protease inhibitor project, biochemical, quenched peptide fluorescence, cherry-pick (AID 488789;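 also: more negative means stronger trypsin inhibition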)). Conditions: quenched peptide cleavage fluorescence; series mostly up to 10 µM; activity change, negative = inhibition: at the top concentration.
Chain of Trypsin (Sus scrofa) (P00761 whole entry, looked up): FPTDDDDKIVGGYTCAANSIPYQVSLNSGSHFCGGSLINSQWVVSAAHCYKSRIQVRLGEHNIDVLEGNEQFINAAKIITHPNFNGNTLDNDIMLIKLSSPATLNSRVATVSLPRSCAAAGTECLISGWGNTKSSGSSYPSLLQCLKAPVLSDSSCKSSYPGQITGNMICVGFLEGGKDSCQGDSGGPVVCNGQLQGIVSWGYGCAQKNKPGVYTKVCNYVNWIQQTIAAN

| SMILES | activity change, negative = inhibition |
| --- | --- |
| COc1ccccc1NC(=O)/C(=C\c1cccnc1)NC(=O)c1ccc(C)cc1 | 1.96% (inactive) |
| N=c1c(C(=O)NCc2ccc(F)cc2)cc2c(=O)n3ccccc3nc2n1Cc1cccnc1 | 37.3% (inactive) |
| CC(=O)N(C)c1ccc(NC(=O)/C=C/c2ccccc2Cl)cc1 | 6.67% (inactive) |
| CCCCNC(=S)NNC(=O)CCn1cc(C)cn1 | 2.77% (inactive) |
| Cc1cc2cc(C#N)c(NCCNC(=S)NCCCN3CCOCC3)nc2cc1C | -4.36% (inactive) |
| COc1cc2c(cc1OC)C(C)N(C(=O)CCNC(=O)c1ccccc1)CC2 (configuration not stated) | -1.59% (inactive) |
| Clc1ccc(CN2CCc3c([nH]c4ccccc34)C2)cc1Cl | -2.35% (inactive) |
| CS(=O)(=O)c1ccc(C(=O)OCC(=O)N(CCc2ccccc2)Cc2ccccc2)cc1 | 15.7% (inactive) |
| CCC(COC)NC(=O)CCc1nnc(Cc2cccc(C(F)(F)F)c2)o1 (configuration not stated) | 3.73% (inactive) |
| COc1cc(-c2nc3ccccn3c2/N=C/c2ccccc2)ccc1O | -1.21% (inactive) |
| FC(F)(F)c1cc(Oc2ccccc2)ncc1-c1nnc(-c2ccccc2Cl)o1 | 16% (inactive) |
| Nc1nonc1-n1nnc(C(=O)N/N=C/c2cccc(Cl)c2)c1CSc1ccc(Cl)cc1 | 7.37% (inactive) |
| CS(=O)(=O)Nc1ccccc1C(=O)NC1CC2CCC1C2 (configuration not stated) | 8% (inactive) |
| CCCNC(=O)c1c(N)n(-c2ccc(S(N)(=O)=O)cc2)c2nc3ccccc3nc12 | -3.19% (inactive) |
| CC(=O)N1c2ccc([N+](=O)[O-])cc2NC(=O)CC1C (configuration not stated) | 3.92% (inactive) |
| Cc1ccc(S(=O)(=O)CC(=O)N2CCN(c3ccccc3F)CC2)cc1 | 12.2% (inactive) |
| CCOC(=O)c1c(NC(=O)COc2ccccc2F)sc2c1CC(C)(C)NC2(C)C | 0.00696% (inactive) |
| COC(C/C=C\C(=O)[C@H](C)OCc1ccccc1)OC | 18.9% (inactive) |
| Cc1ccc(C(=O)N/C(=C/c2ccco2)C(=O)Nc2cccc(C(=O)O)c2)cc1 | 5.53% (inactive) |

| SMILES | activity change, negative = inhibition |
| --- | --- |
| COCCN1C(=O)/C(=C/c2ccc(Oc3ccc([N+](=O)[O-])cn3)c(OC)c2)SC1=Nc1ccccc1 | 10.9% (inactive) |
| CCC(C)(C)c1ccc(OCCCC[n+]2cccc(C)c2C)c(C(C)(C)CC)c1 | -5.25% (inactive) |
| CC(C)N1CCN(S(=O)(=O)c2ccc3ccccc3c2)CC1 | 0.625% (inactive) |
| Cc1ccc(Nc2nc(-c3ccc(S(=O)(=O)N4CCOCC4)cc3)cs2)cc1Cl | 3.37% (inactive) |
| CC(C)CNC(=O)Nc1ccc(F)c(Cl)c1 | 7.58% (inactive) |
| CC(CCc1ccccc1)NCC(O)c1ccc(O)c(C(N)=O)c1 (configuration not stated) | -6.32% (inactive) |
| COc1cccc(/C=N/NC(=O)c2nnn(-c3nonc3N)c2C(C)C)c1OCc1ccc(F)cc1 | 5.63% (inactive) |
| CC(C)C[C@H](NC(=O)c1nc[nH]c1C(=O)N1CCNCC1)C(=O)OCc1ccccc1 | 6.55% (inactive) |
| Cc1ccc(SCc2c(C(=O)N/N=C/c3ccccc3)nnn2-c2nonc2N)cc1 | 1.99% (inactive) |
| CCCN(CCC)CCNC(=O)c1cc2c(-c3ccc(Cl)cc3)nn(C)c2s1 | 5.01% (inactive) |
| CN1CCN(CCCNC(=O)c2cc3c(-c4ccc(Cl)cc4)nn(C)c3s2)CC1 | -4.72% (inactive) |
| CS(=O)(=O)Nc1ccccc1C(=O)NCc1ccccc1Cl | 10.6% (inactive) |
| CC1CCN(C(=O)C2CCN(S(=O)(=O)c3ccc(-n4cnnn4)cc3)CC2)CC1 | 9.4% (inactive) |
| CC(C)CC(=O)NC(=S)Nc1ccc(S(=O)(=O)Nc2nccs2)cc1 | 3.91% (inactive) |
| O=S(=O)(c1ccccc1)c1nc(-c2ccco2)oc1N1CCCCC1 | 3.48% (inactive) |
| O=C(Cn1c2ccccc2c(=O)c2ccccc21)Nc1ccccc1F | -4.99% (inactive) |
| CCN(CC)CCNC(=O)CSc1c2c(nc3cc(Cl)ccc13)CCCC2 | 2.82% (inactive) |
| Cc1ccccc1OC(C)C(=O)N1CCC(Cc2ccccc2)CC1 (configuration not stated) | 13.4% (inactive) |
